Assay outcomes deposited in PubChem by National Center for Advancing Translational Sciences (NCATS).
HT1080 IDH1KD tx = kills HT-1080 cells with IDH1 knockdown | 360,000 tested, 2% active | HT-1080 IDH1 knockdown viability, ATP luminescence, 48 h | Potency, µM (series often up to 46.1 µM), inactives show at the highest dose activity, negative = toxicity, hits mostly cytotoxic;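 note: potency is the fitted concentration of half-maximal effect; 0% = DMSO wells and -100% = cell-free medium wells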
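Luminescent ATP read-out (CellTiter-Glo, 10 min at room temperature) after 48 h compound exposure at 37 °C gave viability of IDH1-knockdown HT-1080 cells. Activity was normalised to DMSO and cell-free wells, then fitted as concentration-response curves.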
HT1080NT lethal = kills 2HG-producing HT-1080-NT fibrosarcoma cells; Potency, µM (titrated, usually from 46.1 µM), without a hit: at the highest dose activity, negative = less viability, actives largely listed as cytotoxic; HT-1080-NT fibrosarcoma viability, CellTiter-Glo ATP luminescence, 48 h; 360,000 tested, 1.6% active;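 note: NT is the 2HG producing partner of a matched IDH1 knockdown line; potency is the fitted concentration of half-maximal effect; 0% = DMSO-treated cells and -100% = media-only wells without cells; nearly all actives have a fitted effect of over 55% in size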
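Compounds were tested in concentration-response format on HT-1080-NT cells for 48 hours at 37 degrees C. Cell viability came from CellTiter-Glo luminescence; curves were classified by r2, response magnitude and activity.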
TDP1 cell CPT = growth inhibition of DT40 Tdp1-/-;hTDP1 cells with camptothecin (screen for TDP1 inhibitors). chicken DT40 Tdp1-/-;hTDP1 cells + 20 nM CPT, ATP luminescence, 48 h. Potency, µM (titrated, usually from 46.2 µM), without a hit: top-dose activity change, negative = growth inhibition, most hits filed as inhibitors. 420,000 tested, 12% active; note: potency is the fitted concentration of half-maximal effect; nearly all actives have a fitted effect of over 55% in size
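Cell growth measured by CellTiter-Glo luminescence after a minimum 48 h, 37 C compound exposure with 20 nM CPT in Tdp1-knockout DT40 cells stably expressing hTDP1, seeded 400/well; qHTS titration format.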
IL1B secr inh = blocks inflammasome-driven IL-1 beta release; THP-1 LPS/ATP IL-1B secretion, AlphaLISA, 16 h; stronger effect = lower value; activity change, % at 57.5 µM; 360,000 tested, 4.7% active; AID 743279; in the data active = activity change below about -50%; inconclusive = mostly about -30% to -49%
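THP-1 cells pretreated 1 hr with compounds (up to 57.5 uM final), then stimulated with LPS (250 ng/mL final) plus ATP (1.25 mM final); secreted IL-1B measured by AlphaLISA after 16 hr, decreased signal indicating inhibition.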
ELG1 repair inh = inhibitors of ELG1-dependent DNA repair in HEK293T cells; HEK293T ELG1-luciferase reporter, luminescence, 16 h; DNA damage induced by 5-fluorouridine; Potency, µM (doses to about 46.1 µM), without a hit: at the top dose activity change, negative = inhibition, usual class: inhibitors; 330,000 tested, 2.3% active; note: potency is the fitted concentration of half-maximal effect; nearly all actives have a fitted effect of over 55% in size
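Overnight (16 hr) co-exposure of 2,000 cells/well to 5-fluorouridine and compound at 37 °C preceded detection. Luciferase was quantified via ONE-Glo luminescence; loss of signal denotes inhibition.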
DT40 TDP1 no CPT = qHTS for Inhibitors of human tyrosyl-DNA phosphodiesterase 1 (TDP1): qHTS in cells in absence of CPT | DT40 Tdp1-/- hTDP1 cells, no CPT, ATP luminescence, 48 h | Potency, µM (titrated, usually from 46.2 µM), for inactives: top-dose activity change, negative = growth inhibition, usual class: inhibitors | 420,000 tested, 15% active; note: potency is the fitted concentration of half-maximal effect; nearly all actives have a fitted effect of over 55% in size
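Luminescent ATP content (CellTiter-Glo) served as the growth readout. Knockout chicken DT40 cells expressing human TDP1 were exposed to compounds without camptothecin for a minimum 48 hr at 37 °C.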
* hit, by the source's call; ? = inconclusive; nt = no result shown. Rows were chosen to be rich in hits. Some 19% of all compounds tested hit in one or more screens of this group. Unless noted, calls come from the whole dose curve; as a rule, active = well fitted curve in the direction sought with a large enough effect; inconclusive = small, poorly fitted or top-dose-only effect, or another doubt; inactive = no such curve, though single readings can be large; an effect the other way counts as inactive or inconclusive. Unless noted, % is set by controls: 0 for no effect and ±100 for the full control effect.

SMILES | HT1080 IDH1KD tx | HT1080NT lethal | TDP1 cell CPT | IL1B secr inh | ELG1 repair inh | DT40 TDP1 no CPT
CCOC(=O)CSc1nc2ccccc2c(=O)n1CC | 6.5% | 1.7% | -3.5% | 4.8 | 11.1% | 7.5%
O=S(=O)(c1ccc(NC(=S)N/N=C/c2ccc(N3CCOCC3)cc2)cc1)N1CCOCC1 | 2.2% | 9.5% | 4.11µM* | 12.6 | -17.1% | 3.66µM*
c1ccc(-c2noc(CSc3nnnn3-c3ccccc3)n2)cc1 | -8.0% | -12.1% | -13.9% | 5.0 | -2.3% | ?
Cc1cc(C)nc(N2CCC(C(=O)NCc3ccccc3F)CC2)n1 | 10.1% | -7.3% | 2.4% | 18.1 | 8.2% | 13.1%
CC(C)(C)CC(C)(C)c1cc(Cc2cc(C(C)(C)CC(C)(C)C)cc(-n3nc4ccccc4n3)c2O)c(O)c(-n2nc3ccccc3n2)c1 | nt | nt | 6.2% | nt | nt | -1.9%
CC1CN(S(=O)(=O)c2cccc(C(=O)Nc3ccccc3N3CCCC3)c2)CC(C)O1 (configuration not stated) | -9.7% | -12.2% | ? | -1.6 | -9.6% | 11.6µM*
CC(=O)NC1=NC(=O)/C(=C/c2cn(C(C)=O)nc2-c2ccccc2)S1 | -0.2% | 10.6% | ? | 2.8 | 20.6µM* | ?
C[C@@H]1CN([C@H](C)CO)C(=O)CCCn2nncc2CO[C@H]1CN(C)S(=O)(=O)c1cccc(F)c1 | -0.5% | 2.1% | -12.2% | 1.5 | nt | -16.4%
O=S(=O)(c1ccc(NC(=S)N/N=C/c2c3ccccc3cc3ccccc23)cc1)N1CCOCC1 | ? | ? | 2.59µM* | -10.9 | ? | 3.66µM*
N#CC1=C(N)NC(SCC(=O)O)=C(C#N)C12CCCC2 | 17.6% | 10.4% | -16.7% | -4.1 | 4.2% | 1.4%
COc1ccc(NC(=O)c2c(C)oc3ccc(O)c(CN4CCCCCC4)c23)cc1Cl | nt | nt | 25.9µM* | nt | nt | ?
CN(C)Cc1csc(NC(=O)Nc2ccccc2Oc2ccccc2)n1 | ? | 16.4µM* | ? | -104.0* | nt | ?
CCOC(=O)c1[nH]c2ccc(F)cc2c1NC(=O)c1cc(OC)c(OC)c(OC)c1 | -4.4% | -5.2% | ? | -4.4 | 7.31µM* | 23.1µM*
Cc1ccccc1NC(=O)c1c(C)oc2ccc(O)c(CN3CCCCCC3)c12 | nt | nt | 23.1µM* | nt | nt | 20.6µM*
CN(C)N(C(=O)c1cc(-c2cccs2)nn1-c1ccccc1)C1CCS(=O)(=O)C1 (configuration not stated) | -1.2% | -5.7% | -4.8% | -3.4 | ? | -11.3%
COc1ccc(OC)c(CN2C(=O)CSCC2(C)C(=O)NCc2ccccc2)c1 (configuration not stated) | -7.9% | 6.5% | 20.4% | 11.4 | nt | -25.7%
Cc1ccc(Cn2c(=O)n(CCCCC(=O)NCc3ccc4c(c3)OCO4)c(=O)c3ccccc32)cc1 | nt | nt | 1.3% | nt | nt | ?
Fc1c(CSC(=S)N2CCOCC2)cccc1CSC(=S)N1CCOCC1 | 1.7% | 1.8% | ? | -2.5 | 23.1µM* | ?
CCn1c(CCn2c3ccccc3c3ccccc32)n[nH]c1=S | ? | -18.9% | 14.6µM* | 4.0 | -3.0% | ?
Cc1ccc(CNS(=O)(=O)c2ccc(Cl)s2)cc1 | 4.2% | -3.7% | ? | -4.8 | nt | ?
COc1c(Cl)cc(C(=O)Nc2cccc(-c3nc4ccccc4[nH]3)c2)cc1Cl | nt | nt | ? | nt | nt | 23.1µM*
Cc1ccc2c(c1)[C@H]1[C@H](CO2)[C@H](c2ccccc2)[C@]2(C)C(=O)Nc3ccc(Br)cc3C(=O)N12 | ? | -27.1% | ? | ? | ? | 16.4µM*
CC(C)Cc1nn2cc(-c3cccc(Br)c3)nc2s1 | nt | nt | ? | nt | nt | -28.3%
Cc1nc(-c2c(-c3ccc(O)cc3O)noc2C(F)(F)F)cs1 | -13.7% | -10.9% | 18.4µM* | 13.4 | ? | 16.4µM*
O=C(Nc1cccc(Cl)c1Cl)c1cc2nc(-c3ccc(Cl)cc3)cc(C(F)(F)F)n2n1 | nt | nt | -21.5% | nt | nt | -0.9%
Cc1ccc(-n2c(Cl)c(Cl)nc(Cl)c2=O)cc1 | 2.91µM* | 2.59µM* | 0.291µM* | -97.3* | 6.51µM* | 0.92µM*
